Source: PubChem BioAssay AID620 (Sanford-Burnham Center for Chemical Genomics, 2007)
Hit rate of the full screen: of about 87,000 compounds, about 360 (0.41%) were called active. What follows is part of a selection rich in actives, with near analogues and random picks from the rest. Values without a mark were called inactive. No stated cut-off is given here; in the data, active means cytotoxicity above about 50%; inactive means the rest.

Assay: cytotoxicity in HT1080 fibrosarcoma cells, cell-based, fluorescence readout (AID 620);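 further: cells exposed to compound overnight then 4 h with Alamar Blue; 0% = vehicle DMSO and 100% = killing control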
Details: HT1080 viability, at 10 µM, active compounds read high
With `CC1/C(=N/O)CC(c2ccccc2)N(C)C1c1ccccc1` (configuration not stated) the cytotoxicity was -0.2%. In the case of `CCOc1ccc(OCc2ccc(C(=O)Nc3cccnc3)o2)cc1`, the cytotoxicity is reported as -3.1%. For `CCn1cnc2cc(NS(=O)(=O)c3ccc(C)cc3)ccc21`, the cytotoxicity was 11.7%. Work on `CCOc1ccc(-c2nnc3sc(-c4ccccc4OC)nn23)cc1` yielded a cytotoxicity of 22%. `CCn1c(SCC(=O)c2ccc(NS(=O)(=O)c3ccccc3)cc2)nnc1-c1cccs1` showed a cytotoxicity of -0.1%. With `CCOC(=O)c1[nH]c(C)c(C(=O)Nc2cccc(Cl)c2C)c1C` the cytotoxicity was 33.8%. For `O=C(N/N=C/C(Br)=C\c1ccccc1)c1n[nH]c2c1CCC2`, the cytotoxicity was 66.5% (active). With `Oc1ccc(Nc2nc(-c3ccc(O)cc3)cs2)cc1` the cytotoxicity was 2.8%. With `COc1ccc(CS(=O)(=O)/C(Cl)=C(/Cl)C(=O)Nc2ccc(OC)nc2)cc1` the cytotoxicity was 63.1% (active). With `COc1ccc(C(=O)C(CN2CCOCC2)c2ccccc2)cc1` (configuration not stated) the cytotoxicity was 27%. `COc1cc(CC(=O)Oc2ccc3c(c2)OCO3)cc(OC)c1OC` gave a cytotoxicity of 2.2%. With `Cc1cc(C)c2nc(SCC(=O)Nc3ccccc3N3CCOCC3)c(C#N)cc2c1` the cytotoxicity was 4.9%. For `COc1ccc(CNC(=O)C2CC(c3ccc(F)cc3)=NO2)cc1` (configuration not stated), the cytotoxicity was 3.2%. Compound `CC(=O)Nc1ccc2c(c1)nc(CN1CCCC1)n2C` has a cytotoxicity of -8.7%. For `Cc1ccc(NCC(=O)N/N=C\C(Br)=C\c2ccccc2)cc1`, the cytotoxicity was 8.3%. Work on `Cc1onc(-c2c(F)cccc2Cl)c1C(=O)OCn1nnc2ccccc2c1=O` yielded a cytotoxicity of -0.3%. Compound `O=C1c2ccccc2C(=O)c2c1oc(C(F)(F)F)c2C(=O)c1ccccc1` has a cytotoxicity of -1.6%. `O=C(c1ccc(F)cc1)N1CCN(c2ncccn2)CC1` showed a cytotoxicity of 2%. In the case of `Cc1cc(C(=O)OCC(=O)NCc2ccco2)c(C)n1-c1ccc(F)cc1`, the cytotoxicity is reported as 63.7% (active). With `O=C(OC(C(=O)NC1CCCC1)c1ccccn1)c1cccs1` (configuration not stated) the cytotoxicity was -10%. `Cc1ccc(C(=O)N2CCN(c3cccc(Cl)c3)CC2)cc1C` showed a cytotoxicity of -5.4%. In the case of `CCN(CC)c1ccc(NC(=O)c2cccc(OC)c2)c(C)c1`, the cytotoxicity is reported as 16.9%. Work on `COc1cc(C2CC(=O)c3c([nH]c(C(=O)OCCOC(C)C)c3C)C2)cc(OC)c1OC` (configuration not stated) yielded a cytotoxicity of -1.3%. Compound `CCN(CC)S(=O)(=O)c1cccc(C(=O)Nc2ccc(Cl)cn2)c1` has a cytotoxicity of -7.6%. Work on `CCC(C)NC(=O)CNS(=O)(=O)c1ccc(C)cc1` (configuration not stated) yielded a cytotoxicity of 1.4%. With `COc1ccccc1NC(=O)N1CCC(c2nc3cc(C)c(C)cc3[nH]2)CC1` the cytotoxicity was 72.8% (active). With `COc1ccc(C2=Nn3c(nnc3-c3ccccc3OC)SC2)cc1OC` the cytotoxicity was 56.1% (active). `CCSc1nnnn1-c1ccccc1` gave a cytotoxicity of 11%. In the case of `CCOc1ccccc1C(=O)N1CCN(c2cccc(Cl)c2)CC1`, the cytotoxicity is reported as 50.8% (active). For `CC(=O)N1[C@H](Cc2ccccc2)C=C[C@]1(C)C(=O)NCc1ccc(C)o1`, the cytotoxicity was -2.9%. For `COCCOC(=O)c1[nH]c2c(c1C)C(=O)CC(c1cc(OC)ccc1OC)C2` (configuration not stated), the cytotoxicity was -3.5%. `CC(=O)Nc1ccc2nc(-c3ccccn3)[nH]c2c1` gave a cytotoxicity of 7.2%. With `COC(=O)C1=[N+]([O-])OC(C(=O)OC)C1c1c[nH]c2ccccc12` (configuration not stated) the cytotoxicity was 41.5%. `O=C1C2CCCN2C(c2cccc(F)c2)N1c1cccc(Cl)c1` (configuration not stated) showed a cytotoxicity of 8.3%. In the case of `Nc1nc(SCC(=O)Nc2ccccc2Sc2ccc(Cl)cc2)n[nH]1`, the cytotoxicity is reported as 74.3% (active). Compound `O=S(=O)(c1ccccc1C(F)(F)F)N1CCC(n2cnc3ccccc32)CC1` has a cytotoxicity of -0.9%. `COc1ccc(S(=O)(=O)Cc2ccc(C(=O)NCc3ccc(F)cc3)o2)cc1` gave a cytotoxicity of -10.5%. Compound `COc1ccc(/C=C2\CCc3ccccc3C2=O)cc1Cn1cccn1` has a cytotoxicity of -6.8%. In the case of `COc1ccc(C(=O)c2ccc(OC)c3cccc(O)c23)cc1OC`, the cytotoxicity is reported as -5.2%. With `COc1ccc([C@@H]2Sc3ccccc3N(CCN(C)C)C(=O)[C@@H]2OC(C)=O)cc1` the cytotoxicity was 31.1%. With `CCOC(=O)c1ccc(N=CC2=C(O)CC(c3ccco3)CC2=O)cc1` (configuration not stated) the cytotoxicity was -1.5%. `Cc1cc(N2CCCC2=O)cc(C)c1S(=O)(=O)NCCOc1ccccc1` showed a cytotoxicity of 0.6%. With `N#Cc1ccccc1Cn1c(=O)n(C2CCCC2)c(=O)c2ccccc21` the cytotoxicity was 4.1%. For `O=C(CSCc1c(Cl)cccc1Cl)NCc1ccco1`, the cytotoxicity was 6.4%. Work on `COc1ccc(C2=NOC(C(=O)NCc3ccco3)C2)cc1` (configuration not stated) yielded a cytotoxicity of 6%. In the case of `COc1cc(C(=O)Nc2nnc(CC(=O)N3CCOCC3)s2)cc(OC)c1OC`, the cytotoxicity is reported as -1%. Work on `O=C(CSc1nc2ncc(Br)cc2[nH]1)Nc1ccc2c(c1)OCO2` yielded a cytotoxicity of 2.1%. With `CN1CC2=Cc3ccccc3OC23Oc2ccccc2C=C3C1` the cytotoxicity was 51.7% (active). With `CCSc1nnc(NC(=O)COc2ccccc2)s1` the cytotoxicity was -5%. `CCCOc1ccccc1C1CC(=O)NC2=C1C(=O)CCC2` (configuration not stated) showed a cytotoxicity of 39.4%. `CCOC(=O)c1cnc(SCc2ccc(C)cc2)nc1N` showed a cytotoxicity of 5.8%. For `COc1cc(NS(=O)(=O)c2ccc(OC)c(C)c2C)c(OC)cc1Cl`, the cytotoxicity was 55.1% (active). Compound `COC(=O)CN1C(=O)C2(C(C#N)=C(N)Oc3c2c(C)nn3-c2ccccc2)c2ccccc21` (configuration not stated) has a cytotoxicity of -65.1%. With `Cn1c(Cn2nnc3ccccc32)nnc1SCC(=O)NCc1ccc2c(c1)OCO2` the cytotoxicity was -4.4%. `C=CCn1cc(C(=O)OC)c(=O)c2cc(S(=O)(=O)N3CCC(C)CC3)ccc21` showed a cytotoxicity of 6.1%. For `CC(C)(C)c1ccc(C(O)CCCN2CCC(C(O)(c3ccccc3)c3ccccc3)CC2)cc1` (configuration not stated), the cytotoxicity was 93.4% (active). In the case of `CCn1ncc(Br)c1C(=O)NC(C)c1ccccc1` (configuration not stated), the cytotoxicity is reported as 9%. For `O=C(Nc1ccc2nc(-c3ccccc3)[nH]c2c1)c1cccs1`, the cytotoxicity was 56.7% (active). `COc1ccc(NC(=O)Nc2ncccc2C)cc1` showed a cytotoxicity of 0.5%. `Fc1ccc(N2CCN(c3nc(-c4ccco4)cc(C(F)(F)F)n3)CC2)cc1` gave a cytotoxicity of -8.6%. In the case of `COC(=O)c1ccc(Cl)c(NS(=O)(=O)c2ccc3c(c2)OCCO3)c1`, the cytotoxicity is reported as 35.5%. Compound `C=CCSc1nccc(-c2nn(-c3ccc(C)cc3)ccc2=O)n1` has a cytotoxicity of 44.5%.
